Screening data as filed in PubChem BioAssay.
Only some compounds are listed: those with a hit (about 4.1% of all), similar ones and a draw of the others.
ssDAF-12 act: activates DAF-12 receptor from parasite S. stercoralis; HEK293 ssDAF-12/GRIP1 lit1-tk-luc reporter, luminescence; % of 3 µM dafachronic acid response; activation, % at 6.8 µM; 370,000 tested, 1% active;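 active means activation above the mean over all tested compounds plus 3 SD, cut at about 0.9% in these data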
DAX1 inh-1: inhibitors of human orphan nuclear receptor DAX1 (NR0B1); P51843; HEK293 Gal4-DAX1 luciferase reporter, luminescence; inhibition, % at 6.75 µM; 340,000 tested, 0.99% active; AID 504766;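 active means inhibition above the mean over all tested compounds plus 3 SD, cut at about 4.2% in these data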;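 further: inhibition shows as a rise in luminescence from relieved DAX1 repression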
Target sequence (P51843 207-470 limits assumed): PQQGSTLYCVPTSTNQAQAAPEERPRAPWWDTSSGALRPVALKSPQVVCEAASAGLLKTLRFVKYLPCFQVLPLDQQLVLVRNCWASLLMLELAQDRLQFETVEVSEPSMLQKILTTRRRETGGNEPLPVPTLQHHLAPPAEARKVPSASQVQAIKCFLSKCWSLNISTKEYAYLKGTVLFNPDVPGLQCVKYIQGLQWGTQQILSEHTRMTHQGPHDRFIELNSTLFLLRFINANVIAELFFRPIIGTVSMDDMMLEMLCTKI
hgDAF12 agonist: agonists of H. glycines DAF-12 nuclear receptor; 370,000 tested, 1.8% active; AID 687014; activation, % at 6.8 µM; HEK293 GAL4-hgDAF12 UAS-luciferase reporter, agonist luminescence; normalized to butyrate control;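 active means activation above a cutoff set at the mean of all screened compounds plus 3 SD, cut at about 10% in these data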
DAX1 inh-2: inhibitors of DAX1 repression of SF-1 activated StAR promoter; HEK293T StAR-luciferase reporter, SF-1/DAX-1 repression relief; inhibition, % at 6.8 µM; AID 652010; 370,000 tested, 1.1% active;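 active means inhibition above the mean over all tested compounds plus 3 SD, cut at about 3.6% in these data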;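 further: higher inhibition means more luminescence from relief of DAX-1 repression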
hcDAF-12 act: activates DAF-12 receptor from parasite H. contortus | 370,000 tested, 1.4% active | HEK293 hcDAF-12 lit1-tk-luc reporter, luminescence; 0% DMSO, 100% Δ7-dafachronic acid | activation, % at 6.8 µM;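 active means activation above the mean of all tested compounds plus 3 SD, cut at about 5.5% in these data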
hgDAF12 conf: confirmation of H. glycines DAF-12 agonists; 3,300 tested, 80% active; shares compounds with hgDAF12 agonist; activation, % at 6.8 µM; HEK293 GAL4-hgDAF12 luciferase reporter, agonist mode; percent of butyrate response;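 active means mean activation over triplicate wells above the hit cutoff derived from the earlier primary screen, cut at about 11% in these data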
LXR ag 2: counter-screen for DAF-12 agonists: agonists of human LXR-beta; shares compounds with hgDAF12 agonist; HEK293 Gal4-LXR luciferase reporter, 24 h; 3,300 tested, under 10 active; AID 743051; activation, % at 6.8 µM;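 active means mean activation of the triplicate above a set limit carried over from the primary screen, none filed active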
Of the large screens only hits and unclear results are named; the others gave an inactive call (follow-up assays come after a bar, where shown).

Nc1ccccc1NC1=CC(=O)CC(c2ccco2)C1 (stereo unspecified)	hgDAF12 agonist 13.4 | hgDAF12 conf inactive | LXR ag 2 inactive
O=C(CSc1nnc(NC2CCCCC2)s1)Nc1ccc2c(c1)C(=O)c1ccccc1C2=O	DAX1 inh-1 11.7, hgDAF12 agonist 14.0 | hgDAF12 conf 13.8 | LXR ag 2 inactive
COC1=C/C(=C/c2c(N)n3nc(-c4ccc(C)cc4)sc3nc2=O)C=CC1=O	hgDAF12 agonist 13, hcDAF-12 act 6.2 | hgDAF12 conf inactive | LXR ag 2 inactive
Cc1onc(C(=O)N2CCN(C(c3ccc(F)cc3)c3ccc(F)cc3)CC2)c1[N+](=O)[O-]	none (no result: DAX1 inh-1, DAX1 inh-2)
Cc1c(NC(=O)C2CCCN(S(=O)(=O)c3ccc(C(C)(C)C)cc3)C2)c(=O)n(-c2ccccc2)n1C (stereo unspecified)	none (no result: DAX1 inh-1)
C=CCN=C1NC(c2cccc(C(F)(F)F)c2)C(C(=O)OC)=C(C)N1Cc1ccccc1C(F)(F)F (stereo unspecified)	none (no result: DAX1 inh-1)
O=C(O)c1cc(-c2ccc(N3CCOCC3)cc2)nn1-c1ccc(F)cc1F	hgDAF12 agonist 17 | hgDAF12 conf inactive | LXR ag 2 inactive
Cc1nn(-c2ccccn2)c2c1-c1nc(N)ncc1CC2	hgDAF12 agonist 18 | hgDAF12 conf 10 | LXR ag 2 inactive
CCCC(=O)N1CCC[C@]2(CC[C@H](CCC(C)=O)O2)C1	none (no result: DAX1 inh-1)
Cc1ccc(NC(=O)C(=O)N2CCCC2)cc1Cl	hgDAF12 agonist 15 | hgDAF12 conf 13 | LXR ag 2 inactive
Cc1ccc(C)c(NC(=O)c2ccccn2)c1	none
O=C(CNC(=O)c1cccs1)c1ccc(Br)cc1	hgDAF12 agonist 15 | hgDAF12 conf 14 | LXR ag 2 inactive
CC(C)(N[C@@H](Cc1ccccc1)C(=O)NCCCc1ccccc1)C(=O)NCc1ccccc1	none (no result: DAX1 inh-1, DAX1 inh-2)
CC(=O)N[C@@H](C)CCc1ccc(Oc2ccc(OC(C)C)nc2)cc1	none (no result: DAX1 inh-1, DAX1 inh-2)
Cc1oc(-c2ccc(-c3ccccc3)cc2)nc1CN(C)C1CCOC1 (stereo unspecified)	hgDAF12 agonist 16 | hgDAF12 conf 14 | LXR ag 2 inactive
O=C(NCCN1CCOCC1)c1cc(-c2cccs2)on1	hgDAF12 agonist 20 | hgDAF12 conf 29 | LXR ag 2 inactive
C[C@H]1[C@@H](NC(=O)c2ccc(O)cc2)CC[C@@]23CCCN2C(=O)CCC[C@@H]13	none (no result: DAX1 inh-1, DAX1 inh-2)
CSc1nsc(SCC(=O)Nc2ccc(O)c(C(=O)O)c2)n1	none
Cc1scc(C(=O)N/N=C/c2ccsc2)c1C	ssDAF-12 act 1.1, hgDAF12 agonist 18 | hgDAF12 conf 17 | LXR ag 2 inactive
Cc1sc(NC(=O)C2C3CCC(O3)C2C(=O)O)nc1-c1ccc(CC(C)C)cc1 (stereo unspecified)	hgDAF12 agonist 18 | hgDAF12 conf inactive | LXR ag 2 inactive
O=C1c2cccn2CC2Cc3ccccc3N12 (stereo unspecified)	hgDAF12 agonist 14.6, hcDAF-12 act 6.5 (no result: DAX1 inh-1, DAX1 inh-2) | hgDAF12 conf 16.9 | LXR ag 2 inactive
Cc1ccnc(NC(=O)/C=C/c2cccs2)c1	hgDAF12 agonist 16.0, hcDAF-12 act 5.6 | hgDAF12 conf 18.8 | LXR ag 2 inactive
COC(=O)[C@]1(C)N[C@H](CN(C)C(=O)c2ccccc2)[C@@H]2C(=O)N(Cc3ccccc3)C(=O)[C@@H]21	none
COc1ccc(S(=O)(=O)Nc2ccccc2Cl)cc1NC(C)=O	none
CCCCSc1ncc(C(=O)OCC)c(N)n1	hgDAF12 agonist 15, DAX1 inh-2 3.7 | hgDAF12 conf 11 | LXR ag 2 inactive
COc1ccc(Cn2ccc3ccc(-c4ccc5ccn(C(=O)c6ccccc6)c5c4)cc32)cc1	none (no result: DAX1 inh-1)
COc1cccc(/C=C/c2ccccn2)c1O	hgDAF12 agonist 16 | hgDAF12 conf 14 | LXR ag 2 inactive
Cn1c(SCC(=O)Nc2ccc(S(=O)(=O)Nc3nccs3)cc2)nc2sc3c(c2c1=O)CCCC3	none (no result: DAX1 inh-1)
Cc1c(C(=O)Nc2cc(F)cc(F)c2)cnn1-c1ccccc1	none
Cc1ccc2c(c1)N(CCCC(=O)N(C)Cc1ccccc1F)C(=O)CO2	none (no result: DAX1 inh-1)
CC(C)(C)c1ccc(NC(=O)Nc2ccc(F)cc2)cc1	hgDAF12 agonist 15, DAX1 inh-2 3.6 (no result: DAX1 inh-1) | hgDAF12 conf 15 | LXR ag 2 inactive
Cc1ccc2nc(-c3ccc(O)cc3)c(Nc3ccc4c(c3)OCCO4)n2c1	hgDAF12 agonist 17 | hgDAF12 conf inactive | LXR ag 2 inactive
COC(=O)C(Cc1c[nH]c2ccccc12)NC(=O)C(C)C (stereo unspecified)	none
COc1cc(/C=N/N2CCOCC2)ccc1OCc1ccccc1	hgDAF12 agonist 18 | hgDAF12 conf inactive | LXR ag 2 inactive
COc1ccc(/C=C/c2nc3ccccc3n2Cc2ccccc2OC)cc1	hgDAF12 agonist 16.2, DAX1 inh-2 4.4 | hgDAF12 conf 11.9 | LXR ag 2 inactive
O=C(Nc1ccc(Cl)cc1)c1ccc2nsnc2c1	hgDAF12 agonist 18 | hgDAF12 conf 15 | LXR ag 2 inactive
Cc1ccc(Nc2nnc(SCC(=O)Nc3cccnc3Cl)s2)cc1C	hgDAF12 agonist 14 | hgDAF12 conf inactive | LXR ag 2 inactive
Cc1ccccc1C(=O)NC(CC(C)C)C(=O)OCc1cc(=O)n2cc(Br)ccc2n1 (stereo unspecified)	hgDAF12 agonist 14 | hgDAF12 conf 11 | LXR ag 2 inactive
CC(=O)Oc1ccccc1-c1nc(/C=C/c2ccccc2)no1	hgDAF12 agonist 17, hcDAF-12 act 6.3 | hgDAF12 conf 18 | LXR ag 2 inactive
CCOC(=O)[C@@]12CN(C(=O)OC(C)(C)C)CC=C1N(Cc1ccc(OC)cc1)C(=O)[C@H]2CC(=O)N1CCCC1	none (no result: DAX1 inh-1)
O=C(NCCCN1CCOCC1)c1cc(-c2ccccc2)on1	hgDAF12 agonist 26 | hgDAF12 conf 27 | LXR ag 2 inactive
COc1cccc(NC(=O)/C=C/c2ccccc2[N+](=O)[O-])c1	hgDAF12 agonist 16 | hgDAF12 conf 16 | LXR ag 2 inactive
CC(C)c1ccc(C2NC(=O)c3ccccc3O2)cc1 (stereo unspecified)	none
COC(=O)c1ccccc1NC(=O)c1onc(C)c1Cl	none
CCOC1=C/C(=C/c2c(N)n3nc(-c4ccccc4)sc3nc2=O)C=CC1=O	none (no result: DAX1 inh-1)
CSc1nsc(SCC(=O)Nc2ccc(C(C)=O)cc2)n1	ssDAF-12 act 1.0, hgDAF12 agonist 14, hcDAF-12 act 12 | hgDAF12 conf 21 | LXR ag 2 inactive
CCOc1ccc2nc(N3CCCC(C(=O)NCCCN4CCOCC4)C3)sc2c1 (stereo unspecified)	none
COC(=O)[C@]12C[C@H](CC(=O)N3CCCCC3)C(=O)N(CCc3ccc(OC)c(OC)c3)C1=C[C@H](C(C)C)O[C@@H]2C1CC1	none (no result: DAX1 inh-1)
